# About 1,300 (0.36%) of roughly 360,000 compounds were called active. Rule as the data show it: active = inhibition above about 35% (passing the limit was not always enough); inactive = the rest. Only a selection was taken, and actives are over-represented in it overall.
# Target: Polyadenylate-binding protein 1 (Homo sapiens) (UniProt P11940)
# Assay: PAM2 peptide displacement from PABP1 MLLE – biochemical, fluorescence polarization, FITC-PAM2, GST-MLLE, primary screen (AID 588489);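 also: plate controls were DMSO wells with GST-MLLE for no effect and wells lacking GST-MLLE protein for full effect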
# Conditions: at 20 µM, hits give high values
# Sequence of Polyadenylate-binding protein 1 (Homo sapiens) (P11940 whole entry, looked up): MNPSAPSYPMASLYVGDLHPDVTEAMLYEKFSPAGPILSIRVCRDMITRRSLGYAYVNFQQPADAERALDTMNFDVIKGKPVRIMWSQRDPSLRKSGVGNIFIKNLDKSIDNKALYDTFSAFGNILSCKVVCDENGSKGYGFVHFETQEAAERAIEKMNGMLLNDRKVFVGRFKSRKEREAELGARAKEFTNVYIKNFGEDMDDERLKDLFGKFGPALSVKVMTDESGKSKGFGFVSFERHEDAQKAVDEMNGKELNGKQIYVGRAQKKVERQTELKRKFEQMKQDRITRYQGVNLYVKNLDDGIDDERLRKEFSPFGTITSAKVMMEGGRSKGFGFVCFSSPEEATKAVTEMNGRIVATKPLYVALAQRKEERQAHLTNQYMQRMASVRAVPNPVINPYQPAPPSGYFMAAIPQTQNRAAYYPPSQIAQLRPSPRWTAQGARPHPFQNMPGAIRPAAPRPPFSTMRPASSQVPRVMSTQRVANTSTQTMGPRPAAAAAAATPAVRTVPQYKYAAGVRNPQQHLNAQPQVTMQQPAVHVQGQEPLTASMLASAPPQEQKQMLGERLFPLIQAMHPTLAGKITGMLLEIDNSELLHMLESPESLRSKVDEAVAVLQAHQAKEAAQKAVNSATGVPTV
row,SMILES,inhibition
1,CCn1c(CNC(=O)c2ccc(OC)c(OC)c2)nnc1SCC(=O)Nc1ccccc1,-12% (inactive)
2,CCOc1ccccc1N1C(=O)CC(Sc2nccc(C)n2)C1=O (centres undefined),20.7% (inactive)
3,CCc1noc(C)c1C(=O)N1CCCC(N2CCN(c3ccc(F)cc3)CC2)C1 (centres undefined),-6.88% (inactive)
4,O=C(CSc1ccsc1[N+](=O)[O-])N1CCCCC1,-4.37% (inactive)
5,Cc1cc(Cl)ccc1C(=O)C1CCCN(C(=O)CCN2CCCO2)C1 (centres undefined),-4.82% (inactive)
6,O=C1CCC(=O)N(c2ccccc2)N1,3.9% (inactive)
7,Cc1cc(NC(=O)c2cc3ccccc3o2)no1,16% (inactive)
8,CC(C)N(c1ccccc1)c1ncnc(NCCC(=O)O)c1[N+](=O)[O-],-7.92% (inactive)
9,O=C(CSC(=S)N1CCCCC1)c1c(F)cccc1F,-3.59% (inactive)
10,CC(=O)Nc1cc(-c2ccccc2F)cn2c(-c3cccc(C(F)(F)F)c3)cnc12,-12.1% (inactive)
11,O=S(=O)([N-]c1nc2ccccc2nc1-[n+]1ccc(Cc2ccccc2)cc1)c1ccc(Br)s1,43.3% (active)
12,Cc1c(C)c(C)c(S(=O)(=O)NCCc2ccccn2)c(C)c1C,-6.36% (inactive)
13,Cc1cccc(-n2nc3c(c2NC(=O)c2cc4ccccc4o2)CS(=O)(=O)C3)c1,2.88% (inactive)
14,CC(=O)Nc1ccc(SCC(=O)NC(=O)c2ccc(Cl)cc2)cc1,15.4% (inactive)
15,O=C(CSC1=Nc2ccccc2C2=NC(CC(=O)NCc3ccco3)C(=O)N12)NCc1ccco1 (centres undefined),38.7% (active)
16,O=C1c2ccccc2C2=Nc3ccccc3SC(c3ccccc3F)C12 (centres undefined),-2.44% (inactive)
17,NS(=O)(=O)c1ccc(CCNC(=O)c2ccc([N+](=O)[O-])cc2[N+](=O)[O-])cc1,5.05% (inactive)
18,O=C(CC1CCCCC1)NCc1ccco1,2.87% (inactive)
19,CCCCOc1ccc(C(=O)NCC(=O)OCC(=O)N2CCN(S(=O)(=O)c3ccc(C)cc3C)CC2)cc1,-5.79% (inactive)
20,CC(C)N(C(=O)Cn1cc(SCC(=O)N2CCCC2)c2ccccc21)C(C)C,-0.1% (inactive)

row,SMILES,inhibition
1,C#CCOc1ccc(/C=C2/C(=O)ON=C2C)cc1OCC,26.6% (inactive)
2,Cc1ccc(N/N=C2\COC(C)(C)CC2=O)cc1,-0.27% (inactive)
3,COc1cc(C(=S)N2CCOCC2)ccc1O,38.4% (active)
4,COc1ccc(-c2cc(C3CCN(c4ncccc4[N+](=O)[O-])CC3)[nH]n2)cc1,6.76% (inactive)
5,CN(C(=O)CN1C(=O)S/C(=C\c2ccccc2F)C1=O)C1CCS(=O)(=O)C1 (centres undefined),34% (inactive)
6,CCc1cc2cc(OC)ccc2nc1SCC(=O)Nc1cc(OC)c(OC)cc1C(=O)O,19.2% (inactive)
7,O=C(Cc1ccc(Br)cc1)N1CCN(c2ccccn2)CC1,61.7% (active)
8,NS(=O)(=O)c1ccc(NC(=S)Nc2ccc(Br)c(Cl)c2)cc1,33.2% (inactive)
9,Cc1ccc(NC(=S)Nc2ccc(F)cc2)cc1,37.8% (active)
10,C=CCn1c(SCC(=O)NCc2ccccc2)nnc1-c1cc(Br)ccc1O,-75.9% (inactive)
11,CC(C)N(Cc1nnc(-c2ccccc2Br)o1)C(=O)c1cc(Cl)nc2ccccc12,-1.33% (inactive)
12,O=C(NC1(C(F)(F)F)N=C2SCCN2C1=O)c1ccco1 (centres undefined),35.9% (inactive)
13,Cc1cccc(NC(=O)CSc2nnc(NC(=O)CN3CCOCC3)s2)c1,-8.76% (inactive)
14,CC1CCN(C(=S)NC(=O)c2ccccc2Br)CC1,15% (inactive)
15,CCOC(=O)c1c(NC(=O)C2CCN(S(=O)(=O)c3ccc(Cl)cc3)CC2)sc2c1CCCC2,1.94% (inactive)
16,O=C(NCc1cc(F)cc(C(F)(F)F)c1)C1CCC(=O)N(C2CCCC2)C1 (centres undefined),2.19% (inactive)
17,CC(C)CCn1cnc2c1c(=O)n(CC(=O)NC(N)=O)c(=O)n2Cc1ccccc1,-0.54% (inactive)
18,O=C1N=C2SCCN2/C1=C\c1c(Cl)cccc1Cl,38.4% (active)
19,COc1ccc(C(CNCC(=O)Nc2ccccc2F)N(C)C)cc1 (centres undefined),4.22% (inactive)
20,CN(C)CCCNC(=S)N1CCN(c2nc(-c3ccccc3)cs2)CC1,-128% (inactive)

row,SMILES,inhibition
1,COC(=O)N/N=C/c1c[n+]([O-])c2ccccc2[n+]1[O-],41.1% (active)
2,O=S(=O)(Oc1ccccc1C(=S)N1CCOCC1)c1ccc(Cl)cc1,44.5% (active)
3,CCOC(=O)c1cc2sccc2n1Cc1ccc(C#N)cc1,-2.73% (inactive)
4,Cc1sc2ncn(CC(=O)NCCCC(=O)NCc3ccc(F)cc3)c(=O)c2c1C,-10.9% (inactive)
5,Cc1cc(C)cc(C(=O)N2CCN=C2SCc2ccc([N+](=O)[O-])cc2)c1,34.7% (inactive)
6,C=CCC(NCCCO)c1cccc(OC)c1OC (centres undefined),9.54% (inactive)
7,CC(=O)Nc1ccc(S(=O)(=O)Oc2ccc(Br)cc2C(=S)N2CCOCC2)cc1,5.89% (inactive)
8,COC(=O)N/N=C/c1ccc(-c2ccc(Cl)c(Cl)c2)o1,15.1% (inactive)
9,CCN(CC)C(=O)COc1coc(CN2CCN(Cc3ccccc3)CC2)cc1=O,9.67% (inactive)
10,O=C(CN1CCOCC1)Nc1c(-c2ccccc2)c2cc(Br)ccc2[nH]c1=O,7.03% (inactive)
11,Cn1cnnc1SCc1nnc(-c2ccccc2Br)o1,-6.49% (inactive)
12,O=C1CSC(c2cccc(F)c2)N1c1ccc(O)cc1 (centres undefined),1.39% (inactive)
13,CCc1c(O)nc(SCC(=O)Nc2ccccc2)n(C(C)CC)c1=O (centres undefined),48% (active)
14,COc1c(F)c(F)c(-c2csc(N)n2)c(F)c1F,41% (active)
15,O=S(=O)(NCc1ccccn1)c1ccc(Br)s1,-6.68% (inactive)
16,CCOC(=O)c1c(C)[nH]c(C2=NNC(=NC(C)COC)SC2)c1C (centres undefined),-90.6% (inactive)
17,COc1ccccc1-c1cc(NC(C)=O)c2ncc(-c3ccc(F)cc3)n2c1,-10.4% (inactive)
18,Cc1cccc(CC(=O)N2CCN=C2SCc2ccc([N+](=O)[O-])cc2)c1,40.2% (active)
19,Cc1ccc(C(=O)N/N=C\c2cc(Br)c(Br)o2)cn1,69.9% (active)

# From PubChem BioAssay AID588489 (Sanford-Burnham Center for Chemical Genomics, 2011)
